Experimental findings from PubChem BioAssay AID1835 (Johns Hopkins Ion Channel Center, 2009) are described below.

SMILES strings stand for the structures. Screen size: about 2,400 compounds; about 750 (31%) were called active. Some of the results follow. Unmarked numbers belong to inactive results.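 Rule for the calls: active = median signal gain over dofetilide-blocked control wells reaching their mean plus 3 SD, so readout 1 at least 0; inactive = the rest.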

In this experiment the target is Voltage-gated inwardly rectifying potassium channel KCNH2 (Homo sapiens) (UniProt Q12809). The experiment can be described thus: modulators restoring hERG flux under dofetilide – cell-based, thallium flux, duplicate retest, dofetilide IC70, confirmation (AID 1835). The settings on record: hERG cell line, FluxOR thallium flux, dofetilide-blocked; at 10 µM; active compounds read high. In general terms: The hERG channel carries a current that helps repolarise heart muscle cells.
Voltage-gated inwardly rectifying potassium channel KCNH2 (Homo sapiens), sequence (Q12809 whole entry, looked up): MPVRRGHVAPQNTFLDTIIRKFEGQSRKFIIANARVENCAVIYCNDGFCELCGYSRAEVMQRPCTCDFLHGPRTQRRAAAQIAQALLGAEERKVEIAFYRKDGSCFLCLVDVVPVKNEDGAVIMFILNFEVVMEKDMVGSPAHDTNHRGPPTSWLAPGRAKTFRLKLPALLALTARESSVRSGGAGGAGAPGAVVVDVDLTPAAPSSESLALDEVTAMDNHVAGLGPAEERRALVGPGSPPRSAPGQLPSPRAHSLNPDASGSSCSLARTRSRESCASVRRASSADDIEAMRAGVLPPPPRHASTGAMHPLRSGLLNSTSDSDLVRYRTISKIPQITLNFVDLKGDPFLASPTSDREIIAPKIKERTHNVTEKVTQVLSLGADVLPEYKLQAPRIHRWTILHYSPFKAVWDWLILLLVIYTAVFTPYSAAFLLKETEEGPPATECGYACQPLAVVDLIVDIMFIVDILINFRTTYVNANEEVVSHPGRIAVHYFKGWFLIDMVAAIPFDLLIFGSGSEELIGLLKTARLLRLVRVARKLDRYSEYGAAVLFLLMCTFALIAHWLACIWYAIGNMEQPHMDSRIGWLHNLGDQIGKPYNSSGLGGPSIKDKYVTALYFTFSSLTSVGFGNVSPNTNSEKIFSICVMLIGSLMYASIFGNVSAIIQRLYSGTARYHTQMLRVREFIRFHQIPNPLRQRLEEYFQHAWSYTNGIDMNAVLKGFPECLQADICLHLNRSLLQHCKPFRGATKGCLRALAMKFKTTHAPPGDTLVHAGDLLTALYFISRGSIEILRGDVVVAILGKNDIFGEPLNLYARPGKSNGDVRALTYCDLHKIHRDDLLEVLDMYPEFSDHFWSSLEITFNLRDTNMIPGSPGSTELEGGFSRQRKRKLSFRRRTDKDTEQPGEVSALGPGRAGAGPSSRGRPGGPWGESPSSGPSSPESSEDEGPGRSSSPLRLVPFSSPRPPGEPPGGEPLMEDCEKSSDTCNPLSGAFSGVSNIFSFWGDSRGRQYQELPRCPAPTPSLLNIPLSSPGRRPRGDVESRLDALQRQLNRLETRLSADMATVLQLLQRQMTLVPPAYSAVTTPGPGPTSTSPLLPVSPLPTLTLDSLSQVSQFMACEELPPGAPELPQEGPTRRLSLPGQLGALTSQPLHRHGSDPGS
As for `COc1ccc(C(=O)CC(=O)C(=O)Nc2ccc(C)c(Cl)c2)cc1`, the activity increase over dofetilide control, less the hit threshold is 0%.

Consider `O=C(NC(=S)Nc1nc(-c2ccccc2)cs1)c1ccco1`, for which the activity increase over dofetilide control, less the hit threshold is 1% (active).

On to `COC(=O)C1=NN(C(=O)c2ccc(Cl)cc2)C(O)(c2ccccc2)C1` (stereo not given), for which the activity increase over dofetilide control, less the hit threshold was 74% (active).

Regarding `Cc1ccc(/C(O)=C2\C(=O)C(=O)N(Cc3cccnc3)C2c2ccccc2[N+](=O)[O-])cc1` (stereo not given), the activity increase over dofetilide control, less the hit threshold is -26%.

Take `CC(C)(C)NC(=O)C(=O)NNC(=O)COc1ccc(Br)cc1`: the activity increase over dofetilide control, less the hit threshold is 33% (active).

Turning to `O=C(c1ccc(CS(=O)c2cccc(Cl)c2)o1)N1CCCCCC1` (stereo not given), the activity increase over dofetilide control, less the hit threshold is -7%.

With `CCc1ccc(/C=C/C(=O)C2C(=O)c3ccccc3C2=O)cc1`, the activity increase over dofetilide control, less the hit threshold is 49% (active).

As for `COc1ccc(CCNC(=O)c2cc3ccccc3oc2=O)cc1`, the activity increase over dofetilide control, less the hit threshold is -8%.

Turning to `Oc1c(N=NC(=S)Nc2ccccc2F)c2ccccc2n1Cc1ccc(Cl)cc1`, the activity increase over dofetilide control, less the hit threshold was -2%.

As for `O=C(COc1ccc2ccccc2c1Br)Nc1cccnc1`, the activity increase over dofetilide control, less the hit threshold was 31% (active).

For `S=C(NCCc1ccccc1)NCCN1CCOCC1`, the activity increase over dofetilide control, less the hit threshold was -10%.

Turning to `CCc1ccc(NC(=S)NC(=O)c2c(-c3ccccc3Cl)noc2C)cc1`, the activity increase over dofetilide control, less the hit threshold is -2%.

Regarding `CC(C)n1c(=S)[nH]c2scc(-c3cccs3)c2c1=O`, the activity increase over dofetilide control, less the hit threshold was 79% (active).

As to `CCC1SC2=NC(C)=C(C(=O)OC)C(c3ccc(C(=O)OC)cc3)N2C1=O` (stereo not given), the activity increase over dofetilide control, less the hit threshold is -1%.

On to `Cc1nc(-c2nc(-c3c(C(=O)NNC(=O)c4ccc(Cl)cc4)noc3C)cs2)cs1`, for which the activity increase over dofetilide control, less the hit threshold is -17%.

Consider `O=c1[nH]c2ccc(S(=O)(=O)NCc3ccccc3)cc2[nH]1`, for which the activity increase over dofetilide control, less the hit threshold is -5%.

On to `NC(=O)c1nsc(C(=O)N(CC(=O)NCc2ccccc2)c2ccc(F)cc2)c1N`, for which the activity increase over dofetilide control, less the hit threshold was -22%.

For `O=C(Cn1cnc2ccccc21)c1ccccc1`, the activity increase over dofetilide control, less the hit threshold is -5%.

As for `CS(=O)(=O)N(CCc1ccccc1)CC(=O)N1CCN(c2ccc(F)cc2)CC1`, the activity increase over dofetilide control, less the hit threshold was -9%.

For the molecule `Cc1cc(C(=O)NNC(=O)c2cccs2)nn1C(C)(C)C`, the activity increase over dofetilide control, less the hit threshold is -1%.

Take `O=C(O)CCCCCNc1nc(=S)[nH]c2ccccc12`: the activity increase over dofetilide control, less the hit threshold is -7%.

Consider `COc1cc(/C=N/n2cnc3scc(-c4cccs4)c3c2=O)cc(OC)c1OC`, for which the activity increase over dofetilide control, less the hit threshold is -5%.

On to `O=C(NC(=S)Nc1ccc(N2CCCCC2)cc1)c1ccco1`, for which the activity increase over dofetilide control, less the hit threshold is 45% (active).

For `Cc1ccc(OCC(=O)NC(=S)Nc2ccc(Br)cn2)cc1`, the activity increase over dofetilide control, less the hit threshold is 13% (active).

For `N#Cc1ccc(-c2nc3cc(Cl)ccc3c(=O)n2O)cc1`, the activity increase over dofetilide control, less the hit threshold was -4%.

Regarding `O=C1NC(=O)C2(COC(c3cccc([N+](=O)[O-])c3)OC2)S1` (stereo not given), the activity increase over dofetilide control, less the hit threshold was -12%.

On to `CC12CCC(C/C1=N\N=C1\NC(=O)/C(=C\c3ccc(Cl)cc3)S1)C2(C)C` (stereo not given), for which the activity increase over dofetilide control, less the hit threshold is -3%.

As to `O=C(NC(=S)NCc1ccccc1)c1ccc(Br)o1`, the activity increase over dofetilide control, less the hit threshold is 91% (active).

As for `CCc1nnc(NS(=O)(=O)c2ccc(NC(=S)NC(=O)/C=C/c3ccc(OC)cc3)cc2)s1`, the activity increase over dofetilide control, less the hit threshold was -4%.

Take `CCn1ncc(Cl)c1C(=O)NC(=S)Nc1ccccc1Br`: the activity increase over dofetilide control, less the hit threshold is 46% (active).

As for `O=C(O)CCCN1C(=O)C2C3c4ccccc4C(c4ccccc43)[C@@H]2C1=O` (stereo not given in full), the activity increase over dofetilide control, less the hit threshold is -15%.

For `Cc1ccccc1NP(=O)(c1ccccc1)c1nc2ccccc2s1` (stereo not given), the activity increase over dofetilide control, less the hit threshold is -8%.

With `c1ccc(-c2ccnc3nc(N4CCN(c5ccccc5)CC4)nn23)cc1`, the activity increase over dofetilide control, less the hit threshold is -35%.

With `O=C(Nc1ccccc1)N1CCSc2cc(Cl)ccc21`, the activity increase over dofetilide control, less the hit threshold is -1%.

`CCOc1ccc(OCC(=O)OCC(=O)N2CCN(C(=O)c3ccco3)CC2)cc1`: the activity increase over dofetilide control, less the hit threshold is -2%.

Regarding `O=C(Nc1ccsc1C(=O)O)c1ccccc1Cl`, the activity increase over dofetilide control, less the hit threshold was -16%.

For the molecule `CCN1CCCC(CO)(Cc2ccccc2)C1` (stereo not given), the activity increase over dofetilide control, less the hit threshold is -8%.

Consider `CC(C)CC(=O)Nc1nc(=S)ss1`, for which the activity increase over dofetilide control, less the hit threshold is -11%.

On to `Nc1nonc1-n1nnc(C(=O)N/N=C/c2ccccn2)c1-c1ccccc1`, for which the activity increase over dofetilide control, less the hit threshold was -5%.

Regarding `Cc1ccc(C)c(NC(=O)C2C3CCCC2C3c2ccccc2)c1` (stereo not given), the activity increase over dofetilide control, less the hit threshold was -16%.

Take `CCC(C)c1ccccc1NC(=S)NC(=O)c1ccco1` (stereo not given): the activity increase over dofetilide control, less the hit threshold was 69% (active).

Take `Cc1nn(CCC#N)c2nc(-c3ccccc3)cc(C(F)(F)F)c12`: the activity increase over dofetilide control, less the hit threshold is -11%.

As for `CCCN(CC1CC1)C(=S)Nc1ccccc1F`, the activity increase over dofetilide control, less the hit threshold was -7%.

Take `Cn1c2ccccc2c(=O)c2c(=O)n(Cc3ccco3)c(-c3ccc(Cl)cc3Cl)nc21`: the activity increase over dofetilide control, less the hit threshold is -10%.

Regarding `C=CCn1c(=S)[nH]c2cc(-c3ccccc3)sc2c1=O`, the activity increase over dofetilide control, less the hit threshold is 6% (active).

In the case of `Oc1ccc2[nH]cnc2c1CN1CCCCC1`, the activity increase over dofetilide control, less the hit threshold is -18%.

With `O=Cc1cc(-c2ccccc2)[nH]c1-c1ccccc1`, the activity increase over dofetilide control, less the hit threshold was -19%.

Regarding `CCOC(=O)c1sc(NC(=S)NC(=O)c2cccc(OC)c2)nc1C`, the activity increase over dofetilide control, less the hit threshold is 7% (active).

With `O=C(CN1C(=O)NC(Cc2ccccc2)C1=O)Nc1ccccc1OC(F)F` (stereo not given), the activity increase over dofetilide control, less the hit threshold is -10%.

Take `O=C1NC2(CCCCCC2)C(=O)N1Cc1ccccc1`: the activity increase over dofetilide control, less the hit threshold was -2%.
